From the supplement of paper PMC11732987, “Enantioselective OTUD7B fragment discovery through chemoproteomics screening and high-throughput optimisation” (Communications Chemistry, 2025)

Biological target: USP14 (UniProt P54578)
Assay: log2 ratio of Biotin-Ahx-Ub-VS probe labelling (fragment/DMSO); higher = less target engagement (more negative = stronger competition), active = hit call of the paper (q ≤ 0.05, log2 ratio ≤ -1)
Conditions: compound concentration: 200 uM; treatment time: 3 h
Method: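 Competitive ABPP in HEK293T cell lysate. Lysates were treated with each chloroacetamide fragment at 200 µM for 3 h, then with Biotin-Ahx-Ub-VS (0.5 µM, 1 h), NeutrAvidin-enriched and analysed by diaPASEF LC-MS/MS. Protein LFQ was median-normalised; average log2 ratio is fragment/DMSO from an unpaired t-test (n=3 treated, n=44 DMSO). Hits: q ≤ 0.05, log2 ratio ≤ -1, unique peptides ≥ 2.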

Chain of USP14 (P54578 whole entry, the tested form may be a part): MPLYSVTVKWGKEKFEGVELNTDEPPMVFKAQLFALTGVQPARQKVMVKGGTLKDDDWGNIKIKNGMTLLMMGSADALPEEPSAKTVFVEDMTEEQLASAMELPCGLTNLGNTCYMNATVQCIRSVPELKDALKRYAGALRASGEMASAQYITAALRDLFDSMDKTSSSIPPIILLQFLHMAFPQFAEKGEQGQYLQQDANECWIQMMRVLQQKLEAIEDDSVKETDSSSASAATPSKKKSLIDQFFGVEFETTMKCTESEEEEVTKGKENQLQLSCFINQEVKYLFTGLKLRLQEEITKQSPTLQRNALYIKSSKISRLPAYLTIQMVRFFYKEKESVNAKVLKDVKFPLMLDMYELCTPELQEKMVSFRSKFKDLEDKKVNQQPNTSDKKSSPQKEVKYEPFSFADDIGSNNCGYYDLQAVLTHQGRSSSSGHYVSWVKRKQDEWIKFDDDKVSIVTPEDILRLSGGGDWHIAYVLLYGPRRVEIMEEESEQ

log2 ratio of Biotin-Ahx-Ub-VS probe labelling, inactive:
O=C(CCl)N(Cc1ccsc1)C1CC1 -0.456
CC(NC(=O)CCl)c1cc2n(n1)CCCC2.Cl (stereo not given) -0.363
Cl.Cn1nccc1C(NC(=O)CCl)c1ccccc1 (stereo not given) -0.0812
O=C(CCl)NCc1ccc(Cl)cc1 -0.109
O=C(CCl)N1CCc2nc[nH]c2C1c1ccc(Cl)cc1 (stereo not given) -0.69
O=C(CCl)N1CCCN(C(=O)c2ccc(Cl)cc2)CC1 -0.452
Cl.Cn1nc2c(c1CNC(=O)CCl)CCCC2 -0.00316
CC(NC(=O)CCl)c1noc(Cc2ccccc2)n1 (stereo not given) -0.411
CS(=O)(=O)N1CCCN(C(=O)CCl)CC1 0.105
CC1(NC(=O)CCl)CCS(=O)(=O)C1 (stereo not given) -0.815
O=C(O)C1Cc2ccccc2CN1C(=O)CCl (stereo not given) -0.621
Cc1ccc(CC(NC(=O)CCl)c2ccccn2)cc1.Cl (stereo not given) -0.0182
Cl.O=C(CCl)NCc1ccnc(Oc2ccccc2F)c1 -0.153
COc1ccc(Cl)cc1NC(=O)CCl -0.655
Cc1c(C#N)c(NC(=O)CCl)n(Cc2ccco2)c1C -0.314
Cc1noc(C)c1CNC(=O)CCl -0.561
CC1Cc2ccccc2N1C(=O)CCl (stereo not given) -0.771
Cl.O=C(CCl)N1CCC(n2nc3ccccc3n2)CC1 -0.545
O=C(CCl)Nc1cccc(C(=O)N2CCSCC2)c1 -0.335
Cc1ccc2nnc(CNC(=O)CCl)n2c1 0.17
O=C(CCl)NCCc1cccc2ccccc12 0.0871
Cl.O=C(CCl)N1CCCC(c2ncc[nH]2)C1 (stereo not given) -0.141
CCN(Cc1ccc(C#N)cc1F)C(=O)CCl -0.392
O=C(CCl)NCCc1ccc(F)cc1 -0.0749
O=C(CCl)Nc1ccc2c(c1)OC(F)(F)O2 -0.0555
O=C(CCl)NC1CCC(C(F)(F)F)CC1 (stereo not given) -0.454
COc1ccc(C2CCCN2C(=O)CCl)c(OC)c1 (stereo not given) -0.545
CNC(=O)C1(NC(=O)CCl)CCCCC1 -0.0905
O=C(CCl)N1CCC(S(=O)(=O)c2ccc(F)cc2)CC1 -0.0146
Cc1ncsc1CCNC(=O)CCl 0.518
CNC(=O)C1CCN(C(=O)CCl)CC1 -0.146
Cc1n[nH]c2c1CN(C(=O)CCl)CC2 -0.903
O=C(CCl)N1CCCC1c1ccsc1 (stereo not given) -0.248
O=C(CCl)NC1(c2ccc3c(c2)OCCO3)CCCC1 -0.293
O=C(CCl)N1CCC(c2nc3ccccc3o2)CC1 -0.483
Cc1n[nH]c(=O)c2c(NC(=O)CCl)oc(C)c12 0.0281
Cc1ccc(N(C(=O)CCl)C2C=CS(=O)(=O)C2)cc1 (stereo not given) -0.0859
O=C(CCl)N(C1CCCC1)C1CCS(=O)(=O)C1 (stereo not given) -0.171
CN1c2ccccc2C(NC(=O)CCl)CS1(=O)=O (stereo not given) -0.335
Cl.O=C(CCl)N1CC(c2ccc(Br)cn2)C1 -0.592
